In the supplement of paper PMC10849652:
Of roughly 7,900 targets only a part is listed; those with a hit were picked by preference. About 0.6% of all pairs of compound and target were hits.

What was measured:
Assay in all cases: log2 fold change, soluble protein after heating vs DMSO (PISA); higher = thermal stabilisation; K562 cells, 10 uM, 30 min; active = over 0.2 and 3.5 SD of the protein, either way, in both replicates (recomputed)
[1] = compound: CN1CCN(CCOc2cc(OC3CCOCC3)c3c(Nc4c(Cl)ccc5c4OCO5)ncnc3c2)CC1 [saracatinib]
Method in brief: (§1)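 Values are thermal stability changes relative to control samples and are taken from duplicates. They are stated as log2 fold changes. Before quantification by TMTpro 16plex LC-MS/MS with equalised channel sums, K562 cells at 2×10^6 cells/mL were treated with 10 μM compound for 30 min, heated in aliquots for 3 min across 48°C-58°C, pooled, extracted in PBS with 0.5% NP-40 at 4°C, and centrifuged at 21,000xg for 90 min to give the soluble supernatant.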

[2] = compound: CN1CCN(c2nc(C3=C(c4c[nH]c5ccccc45)C(=O)NC3=O)c3ccccc3n2)CC1 [sotrastaurin]
Method in brief: as §1

[3] = compound: CN1CC[C@H](c2c(O)cc(O)c3c(=O)cc(-c4ccccc4Cl)oc23)[C@H](O)C1 [alvocidib]
Method in brief: as §1

[4] = compound: CN1CCc2c(c3ccccc3n2Cc2ccc(C(=O)NO)cc2)C1 [Tubastatin A]
Method in brief: as §1

[5] = compound: CNC(=O)C1=CC=CC=C1NC2=NC(=NC=C2Cl)NC3=C(C=C(C=C3)N4CCOCC4)OC
Method in brief: as §1

[6] = compound: CNC(=O)c1ccc(Nc2ncc(C(F)(F)F)c(NCc3nccnc3N(C)S(C)(=O)=O)n2)cc1 [defactinib]
Method in brief: as §1

[7] = compound: CNCc1ccc(-c2[nH]c3cc(F)cc4c3c2CCNC4=O)cc1 [rucaparib]
Method in brief: as §1

[8] = compound: CNc1nc(-c2ccc3c(N)n[nH]c3c2)cc(N2C[C@@H](C(=O)NC3CCCCC3)CC[C@H]2C)n1
Method in brief: as §1

[9] = compound: COC(=O)N[C@@H](C)CNc1nccc(-c2cn(C(C)C)nc2-c2cc(Cl)cc(NS(C)(=O)=O)c2F)n1 [encorafenib]
Method in brief: as §1

[10] = compound: COC(=O)[C@H](CCSC)NC(=O)C1=C(C=C(C=C1)NC[C@H](CS)N)C2=CC=CC=C2
Method in brief: as §1

UniProt P36969, sequence (P36969 whole entry, looked up): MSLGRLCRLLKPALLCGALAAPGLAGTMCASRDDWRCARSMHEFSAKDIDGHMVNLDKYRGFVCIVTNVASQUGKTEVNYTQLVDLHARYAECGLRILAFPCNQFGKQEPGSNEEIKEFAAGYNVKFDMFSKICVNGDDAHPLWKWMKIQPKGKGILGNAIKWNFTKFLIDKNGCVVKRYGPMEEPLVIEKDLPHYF
UniProt P13807, sequence (P13807 whole entry, looked up): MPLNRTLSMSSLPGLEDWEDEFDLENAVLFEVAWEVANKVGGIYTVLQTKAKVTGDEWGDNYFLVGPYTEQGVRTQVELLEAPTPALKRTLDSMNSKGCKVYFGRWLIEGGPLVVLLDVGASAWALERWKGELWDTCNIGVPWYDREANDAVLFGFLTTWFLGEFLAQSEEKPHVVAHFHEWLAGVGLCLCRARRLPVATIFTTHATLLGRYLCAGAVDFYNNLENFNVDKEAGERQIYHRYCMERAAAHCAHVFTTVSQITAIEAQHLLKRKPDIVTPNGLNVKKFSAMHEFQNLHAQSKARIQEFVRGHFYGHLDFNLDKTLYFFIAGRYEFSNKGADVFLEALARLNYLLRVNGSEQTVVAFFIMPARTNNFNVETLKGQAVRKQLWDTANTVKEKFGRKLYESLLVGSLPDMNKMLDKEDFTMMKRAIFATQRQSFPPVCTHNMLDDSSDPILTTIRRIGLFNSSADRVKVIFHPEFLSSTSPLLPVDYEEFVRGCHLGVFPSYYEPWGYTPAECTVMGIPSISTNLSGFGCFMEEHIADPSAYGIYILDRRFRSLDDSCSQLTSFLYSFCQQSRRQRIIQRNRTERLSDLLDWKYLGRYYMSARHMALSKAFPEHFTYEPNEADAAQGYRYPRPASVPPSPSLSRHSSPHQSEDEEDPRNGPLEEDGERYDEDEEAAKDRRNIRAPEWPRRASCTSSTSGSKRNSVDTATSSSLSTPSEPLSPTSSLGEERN
UniProt P29084, sequence (P29084 whole entry, looked up): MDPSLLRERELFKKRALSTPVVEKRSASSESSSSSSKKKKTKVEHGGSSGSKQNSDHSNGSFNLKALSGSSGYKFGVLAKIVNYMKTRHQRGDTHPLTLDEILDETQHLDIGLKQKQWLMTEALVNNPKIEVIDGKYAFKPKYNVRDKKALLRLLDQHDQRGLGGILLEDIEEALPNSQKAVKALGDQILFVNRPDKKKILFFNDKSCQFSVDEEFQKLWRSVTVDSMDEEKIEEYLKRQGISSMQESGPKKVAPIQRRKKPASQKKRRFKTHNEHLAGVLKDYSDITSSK
UniProt P51570, sequence (P51570 whole entry, looked up): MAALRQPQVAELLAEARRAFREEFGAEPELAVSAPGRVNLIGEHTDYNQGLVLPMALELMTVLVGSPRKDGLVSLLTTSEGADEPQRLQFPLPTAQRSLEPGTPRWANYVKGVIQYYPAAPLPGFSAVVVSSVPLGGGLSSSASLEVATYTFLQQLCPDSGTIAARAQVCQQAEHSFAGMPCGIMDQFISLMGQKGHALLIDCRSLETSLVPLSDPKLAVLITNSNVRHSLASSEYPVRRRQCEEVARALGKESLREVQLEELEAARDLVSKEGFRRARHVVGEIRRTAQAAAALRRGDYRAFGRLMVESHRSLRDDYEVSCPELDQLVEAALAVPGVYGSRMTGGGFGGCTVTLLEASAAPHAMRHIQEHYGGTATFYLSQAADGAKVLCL
UniProt Q6Y7W6, sequence (Q6Y7W6 whole entry, looked up): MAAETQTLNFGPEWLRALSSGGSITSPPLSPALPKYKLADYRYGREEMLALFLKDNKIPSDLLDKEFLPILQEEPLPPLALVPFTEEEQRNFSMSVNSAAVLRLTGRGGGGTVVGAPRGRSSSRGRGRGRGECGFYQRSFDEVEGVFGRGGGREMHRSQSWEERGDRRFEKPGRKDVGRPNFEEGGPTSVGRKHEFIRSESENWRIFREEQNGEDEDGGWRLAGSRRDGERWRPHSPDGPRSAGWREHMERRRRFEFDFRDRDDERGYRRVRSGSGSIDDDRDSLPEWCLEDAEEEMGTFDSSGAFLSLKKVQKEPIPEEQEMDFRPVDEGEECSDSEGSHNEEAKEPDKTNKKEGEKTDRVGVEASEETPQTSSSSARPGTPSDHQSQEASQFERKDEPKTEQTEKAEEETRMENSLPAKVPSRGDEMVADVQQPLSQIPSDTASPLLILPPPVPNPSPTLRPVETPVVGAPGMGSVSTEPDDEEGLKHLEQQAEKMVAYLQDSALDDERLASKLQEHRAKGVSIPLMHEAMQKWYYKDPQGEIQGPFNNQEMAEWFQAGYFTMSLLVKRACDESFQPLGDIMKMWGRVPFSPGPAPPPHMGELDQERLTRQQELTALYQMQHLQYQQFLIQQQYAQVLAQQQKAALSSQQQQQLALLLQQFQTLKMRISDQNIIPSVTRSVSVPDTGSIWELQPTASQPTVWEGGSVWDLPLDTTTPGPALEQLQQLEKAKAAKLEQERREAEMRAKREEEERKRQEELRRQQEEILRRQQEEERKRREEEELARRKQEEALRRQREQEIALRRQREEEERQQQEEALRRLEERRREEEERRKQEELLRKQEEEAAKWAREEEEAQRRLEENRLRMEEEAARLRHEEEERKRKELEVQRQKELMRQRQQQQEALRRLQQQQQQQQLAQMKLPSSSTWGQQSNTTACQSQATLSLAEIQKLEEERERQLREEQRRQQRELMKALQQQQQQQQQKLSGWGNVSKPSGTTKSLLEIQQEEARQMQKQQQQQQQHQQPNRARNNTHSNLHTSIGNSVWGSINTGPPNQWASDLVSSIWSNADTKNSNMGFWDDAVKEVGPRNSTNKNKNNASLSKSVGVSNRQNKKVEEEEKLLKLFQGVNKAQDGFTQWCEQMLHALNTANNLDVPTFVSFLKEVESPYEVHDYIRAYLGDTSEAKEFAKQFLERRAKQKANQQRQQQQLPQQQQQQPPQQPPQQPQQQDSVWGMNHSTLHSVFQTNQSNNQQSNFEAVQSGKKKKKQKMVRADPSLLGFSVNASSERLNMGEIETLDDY
UniProt Q9NVI1, sequence (Q9NVI1 whole entry, looked up): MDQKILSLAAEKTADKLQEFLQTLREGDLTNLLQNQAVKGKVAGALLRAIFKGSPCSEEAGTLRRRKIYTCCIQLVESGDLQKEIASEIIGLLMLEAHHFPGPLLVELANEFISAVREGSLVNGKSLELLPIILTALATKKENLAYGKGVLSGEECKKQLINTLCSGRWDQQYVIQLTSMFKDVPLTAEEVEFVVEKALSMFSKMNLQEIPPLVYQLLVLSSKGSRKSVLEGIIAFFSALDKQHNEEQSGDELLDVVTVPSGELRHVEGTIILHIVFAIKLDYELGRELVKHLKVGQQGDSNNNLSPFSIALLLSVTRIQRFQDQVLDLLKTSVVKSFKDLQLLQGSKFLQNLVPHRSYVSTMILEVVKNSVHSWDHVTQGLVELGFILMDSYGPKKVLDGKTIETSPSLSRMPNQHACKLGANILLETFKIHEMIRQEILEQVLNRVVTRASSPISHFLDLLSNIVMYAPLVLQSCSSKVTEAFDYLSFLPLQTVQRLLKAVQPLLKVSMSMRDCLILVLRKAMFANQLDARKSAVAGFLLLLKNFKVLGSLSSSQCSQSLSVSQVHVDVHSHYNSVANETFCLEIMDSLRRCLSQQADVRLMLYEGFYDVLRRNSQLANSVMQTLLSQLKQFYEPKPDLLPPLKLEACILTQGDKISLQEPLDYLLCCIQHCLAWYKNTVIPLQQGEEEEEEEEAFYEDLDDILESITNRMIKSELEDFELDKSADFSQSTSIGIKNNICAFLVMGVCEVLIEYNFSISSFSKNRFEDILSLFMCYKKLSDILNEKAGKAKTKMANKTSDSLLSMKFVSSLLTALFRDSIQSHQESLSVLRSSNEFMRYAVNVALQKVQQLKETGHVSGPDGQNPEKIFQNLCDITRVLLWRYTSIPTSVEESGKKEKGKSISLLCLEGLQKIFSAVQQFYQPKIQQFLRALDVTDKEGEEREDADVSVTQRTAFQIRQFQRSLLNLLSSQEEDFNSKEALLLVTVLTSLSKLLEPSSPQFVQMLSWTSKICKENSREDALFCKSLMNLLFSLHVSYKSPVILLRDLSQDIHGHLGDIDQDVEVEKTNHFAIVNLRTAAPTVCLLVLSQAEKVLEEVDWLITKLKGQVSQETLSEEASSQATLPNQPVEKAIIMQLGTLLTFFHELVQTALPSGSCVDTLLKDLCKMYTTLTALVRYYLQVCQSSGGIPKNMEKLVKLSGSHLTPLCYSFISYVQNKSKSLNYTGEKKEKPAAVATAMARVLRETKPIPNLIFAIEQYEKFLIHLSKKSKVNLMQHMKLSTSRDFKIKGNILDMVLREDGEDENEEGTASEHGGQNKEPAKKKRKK
UniProt Q9BYC5, sequence (Q9BYC5 whole entry, looked up): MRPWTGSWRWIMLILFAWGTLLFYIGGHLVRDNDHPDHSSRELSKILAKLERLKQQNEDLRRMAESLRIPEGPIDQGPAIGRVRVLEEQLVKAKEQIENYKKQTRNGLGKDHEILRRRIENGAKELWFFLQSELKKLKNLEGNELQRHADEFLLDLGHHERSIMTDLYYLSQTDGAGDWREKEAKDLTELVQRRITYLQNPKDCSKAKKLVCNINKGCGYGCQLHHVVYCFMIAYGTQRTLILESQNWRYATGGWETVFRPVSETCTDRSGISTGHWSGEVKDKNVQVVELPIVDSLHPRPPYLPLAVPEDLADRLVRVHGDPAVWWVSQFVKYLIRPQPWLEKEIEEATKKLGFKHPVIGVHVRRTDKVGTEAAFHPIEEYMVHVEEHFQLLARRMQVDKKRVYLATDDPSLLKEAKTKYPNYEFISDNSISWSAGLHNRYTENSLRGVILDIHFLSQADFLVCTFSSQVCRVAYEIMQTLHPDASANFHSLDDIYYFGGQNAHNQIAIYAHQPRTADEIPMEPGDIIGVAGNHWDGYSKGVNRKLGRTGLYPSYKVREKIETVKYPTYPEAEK
UniProt Q8WXD5, sequence (Q8WXD5 whole entry, looked up): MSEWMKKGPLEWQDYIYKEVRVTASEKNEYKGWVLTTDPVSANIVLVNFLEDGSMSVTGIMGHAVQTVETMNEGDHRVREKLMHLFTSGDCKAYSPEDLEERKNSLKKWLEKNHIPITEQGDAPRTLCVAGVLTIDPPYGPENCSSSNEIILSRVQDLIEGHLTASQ

Target | log2 fold change [1] | log2 fold change [2] | log2 fold change [3] | log2 fold change [4] | log2 fold change [5] | log2 fold change [6] | log2 fold change [7] | log2 fold change [8] | log2 fold change [9] | log2 fold change [10]
GAK (UniProt O14976) | 1.06 (inactive) | -0.066 (inactive) | 1.14 (inactive) | 0.011 (inactive) | 1.11 (inactive) | 0.658 (inactive) | 0.237 (inactive) | 0.402 (inactive) | -0.17 (inactive) | -0.266 (inactive)
GLRX3 (UniProt O76003) | -0.017 (inactive) | -0.066 (inactive) | -0.071 (inactive) | 0.015 (inactive) | 0.053 (inactive) | -0.091 (inactive) | -0.063 (inactive) | -0.023 (inactive) | 0.029 (inactive) | -0.03 (inactive)
HLTF (UniProt Q14527) | -0.012 (inactive) | 0.019 (inactive) | -0.036 (inactive) | 0.081 (inactive) | -0.03 (inactive) | -0.122 (inactive) | -0.033 (inactive) | -0.074 (inactive) | -0.195 (inactive) | -0.027 (inactive)
HAX1 (UniProt O00165) | -0.067 (inactive) | -0.106 (inactive) | -0.015 (inactive) | 0.015 (inactive) | -0.14 (inactive) | -0.008 (inactive) | 0.082 (inactive) | 0.051 (inactive) | 0.045 (inactive) | -0.013 (inactive)
GTF3A (UniProt Q92664) | 0.019 (inactive) | -0.008 (inactive) | -0.113 (inactive) | -0.072 (inactive) | -0.03 (inactive) | -0.18 (inactive) | 0.206 (inactive) | -0.005 (inactive) | -0.138 (inactive) | 0 (inactive)
FNTA (UniProt P49354) | 0.084 (inactive) | 0.141 (inactive) | -0.006 (inactive) | -0.068 (inactive) | -0.028 (inactive) | 0.019 (inactive) | -0.243 (inactive) | -0.016 (inactive) | -0.239 (inactive) | 0.561 (active)
GIGYF2 (UniProt Q6Y7W6) | -0.097 (inactive) | -0.111 (inactive) | -0.118 (inactive) | 0.023 (inactive) | 0.005 (inactive) | -0.04 (inactive) | 0.065 (inactive) | 0.016 (inactive) | -0.018 (inactive) | -0.022 (inactive)
FBXO42 (UniProt Q6P3S6) | -0.032 (inactive) | 0.051 (inactive) | -0.107 (inactive) | 0 (inactive) | -0.067 (inactive) | -0.165 (inactive) | -0.073 (inactive) | 0.139 (inactive) | 0.03 (inactive) | 0.012 (inactive)
GNB2 (UniProt P62879) | -0.033 (inactive) | 0.019 (inactive) | 0.001 (inactive) | 0.015 (inactive) | -0.002 (inactive) | -0.028 (inactive) | -0.004 (inactive) | 0.039 (inactive) | 0.005 (inactive) | -0.065 (inactive)
GCC2 (UniProt Q8IWJ2) | -0.051 (inactive) | -0.077 (inactive) | 0.117 (inactive) | 0.053 (inactive) | 0.061 (inactive) | 0.026 (inactive) | 0.175 (inactive) | 0.031 (inactive) | 0.136 (inactive) | -0.049 (inactive)
GEMIN6 (UniProt Q8WXD5) | 0.063 (inactive) | 0.002 (inactive) | -0.028 (inactive) | 0.072 (inactive) | 0.013 (inactive) | -0.061 (inactive) | 0.069 (inactive) | -0.028 (inactive) | -0.04 (inactive) | -0.112 (inactive)
GALK1 isoform 2 (UniProt P51570) | 0.117 (inactive) | -0.096 (inactive) | -0.035 (inactive) | -0.011 (inactive) | -0.049 (inactive) | -0.032 (inactive) | -0.014 (inactive) | 0.055 (inactive) | 0.007 (inactive) | -0.006 (inactive)
HMGCR isoform 3 (UniProt P04035) | 0.002 (inactive) | -0.287 (inactive) | -0.021 (inactive) | 0.33 (active) | -0.133 (inactive) | -0.004 (inactive) | -0.208 (inactive) | -0.024 (inactive) | 0.094 (inactive) | 0.146 (inactive)
FUBP3 (UniProt Q96I24) | 0.012 (inactive) | 0.05 (inactive) | 0.129 (inactive) | -0.092 (inactive) | -0.039 (inactive) | 0.184 (inactive) | 0.167 (inactive) | -0.049 (inactive) | -0.003 (inactive) | -0.032 (inactive)
GLUD1 (UniProt P00367) | 0.161 (inactive) | 0.14 (inactive) | -0.002 (inactive) | -0.04 (inactive) | 0.096 (inactive) | 0.041 (inactive) | -0.099 (inactive) | 0.089 (inactive) | -0.056 (inactive) | 0.002 (inactive)
FANCD2 isoform 1 (UniProt Q9BXW9) | -0.038 (inactive) | 0.017 (inactive) | -0.102 (inactive) | -0.053 (inactive) | -0.126 (inactive) | -0.145 (inactive) | 0.051 (inactive) | 0.028 (inactive) | 0.009 (inactive) | -0.029 (inactive)

Target | log2 fold change [1] | log2 fold change [2] | log2 fold change [3] | log2 fold change [4] | log2 fold change [5] | log2 fold change [6] | log2 fold change [7] | log2 fold change [8] | log2 fold change [9] | log2 fold change [10]
GNL1 (UniProt P36915) | 0.013 (inactive) | 0.013 (inactive) | -0.038 (inactive) | 0.018 (inactive) | 0.009 (inactive) | 0.023 (inactive) | -0.039 (inactive) | 0.016 (inactive) | 0.021 (inactive) | -0.011 (inactive)
FUT8 (UniProt Q9BYC5) | -0.095 (inactive) | -0.049 (inactive) | 0.055 (inactive) | 0.02 (inactive) | 0.023 (inactive) | 0.049 (inactive) | -0.037 (inactive) | 0.017 (inactive) | 0.018 (inactive) | 0.506 (active)
HBQ1 (UniProt P09105) | -0.029 (inactive) | 0.007 (inactive) | -0.034 (inactive) | -0.011 (inactive) | -0.013 (inactive) | -0.009 (inactive) | -0.027 (inactive) | 0.008 (inactive) | -0.007 (inactive) | 0.028 (inactive)
HRAS (UniProt P01112) | 0.002 (inactive) | 0.091 (inactive) | -0.075 (inactive) | 0.014 (inactive) | -0.015 (inactive) | -0.012 (inactive) | 0.072 (inactive) | 0.077 (inactive) | -0.042 (inactive) | 0.062 (inactive)
FARS2 (UniProt O95363) | -0.026 (inactive) | -0.003 (inactive) | -0.158 (inactive) | -0.045 (inactive) | 0.075 (inactive) | -0.023 (inactive) | -0.026 (inactive) | 0.074 (inactive) | 0.026 (inactive) | -0.054 (inactive)
FDPS (UniProt P14324) | -0.151 (inactive) | -0.041 (inactive) | -0.057 (inactive) | 0.062 (inactive) | -0.097 (inactive) | -0.032 (inactive) | -0.112 (inactive) | 0.237 (inactive) | 0.137 (inactive) | -0.118 (inactive)
FANCI (UniProt Q9NVI1) | -0.022 (inactive) | -0.099 (inactive) | -0.13 (inactive) | -0.103 (inactive) | -0.111 (inactive) | -0.179 (inactive) | 0.041 (inactive) | -0.002 (inactive) | 0.003 (inactive) | -0.02 (inactive)
HMGN1 (UniProt P05114) | 0.024 (inactive) | 0.068 (inactive) | 0.149 (inactive) | -0.087 (inactive) | 0.03 (inactive) | 0.09 (inactive) | 0.043 (inactive) | -0.064 (inactive) | -0.01 (inactive) | 0.011 (inactive)
GTF2E2 (UniProt P29084) | -0.103 (inactive) | -0.163 (inactive) | -0.023 (inactive) | 0.054 (inactive) | 0.056 (inactive) | -0.085 (inactive) | 0.03 (inactive) | 0.025 (inactive) | 0.145 (inactive) | -0.035 (inactive)
FOXO3 (UniProt O43524) | -0.017 (inactive) | 0.004 (inactive) | -0.124 (inactive) | 0.051 (inactive) | -0.167 (inactive) | -0.037 (inactive) | -0.077 (inactive) | -0.208 (inactive) | 0.16 (inactive) | 0.021 (inactive)
GID4 (UniProt Q8IVV7) | 0.04 (inactive) | -0.091 (inactive) | -0.006 (inactive) | 0.015 (inactive) | -0.038 (inactive) | 0.032 (inactive) | 0.032 (inactive) | -0.079 (inactive) | -0.072 (inactive) | 0.139 (inactive)
HDAC6 (UniProt Q9UBN7) | -0.067 (inactive) | -0.013 (inactive) | -0.009 (inactive) | 1.01 (active) | -0.037 (inactive) | -0.028 (inactive) | -0.028 (inactive) | 0.09 (inactive) | -0.135 (inactive) | -0.014 (inactive)
GYS1 (UniProt P13807) | -0.255 (inactive) | -0.286 (inactive) | 0.1 (inactive) | 0.035 (inactive) | 0.107 (inactive) | 0.057 (inactive) | 0.077 (inactive) | 0.193 (inactive) | 0.176 (inactive) | -0.047 (inactive)
ICAM1 (UniProt P05362) | 0.035 (inactive) | 0.07 (inactive) | -0.004 (inactive) | -0.03 (inactive) | -0.073 (inactive) | -0.026 (inactive) | 0.049 (inactive) | 0.099 (inactive) | -0.004 (inactive) | 0.043 (inactive)
GPX4 (UniProt P36969) | 0.043 (inactive) | 0.004 (inactive) | -0.035 (inactive) | -0.371 (active) | -0.02 (inactive) | -0.009 (inactive) | 0.002 (inactive) | -0.037 (inactive) | -0.009 (inactive) | -0.013 (inactive)
